# Data: PubChem BioAssay (NCI)
# The panel holds about 83,000 compounds, 20% with a hit somewhere; the sample as a whole holds those more often.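 Negative percent growth values reflect cell death: -40 means 40% of the cells present at the start died, and -100 means all died.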 A number with no mark means an inactive call. Calls of active or inactive are those of the source. The calls were made as follows: active = growth percent below 10; inactive = the rest.
# Key:
# Experiment in all cases: NCI-60 one-dose screen, 48 h (100 = growth as untreated, 0 = no growth, -100 = all killed)
# Details in all cases: 10 µM unless noted
# RPMI-8226 leukemia = tested on: RPMI-8226 leukemia
# OVCAR-8 ovarian = tested on: OVCAR-8 ovarian
# OVCAR-5 ovarian = tested on: OVCAR-5 ovarian
# OVCAR-4 ovarian = tested on: OVCAR-4 ovarian
# SK-OV-3 ovarian = tested on: SK-OV-3 ovarian
# IGROV1 ovarian = tested on: IGROV1 ovarian
# OVCAR-3 ovarian = tested on: OVCAR-3 ovarian
# HS 578T breast = tested on: HS 578T breast
# NCI/ADR-RES ovarian = tested on: NCI/ADR-RES ovarian
# T-47D breast = tested on: T-47D breast
# BT-549 breast = tested on: BT-549 breast
# MDA-MB-435 melanoma = tested on: MDA-MB-435 melanoma
# SW-620 colon = tested on: SW-620 colon
# MCF7 breast = tested on: MCF7 breast
# HCT-116 colon = tested on: HCT-116 colon
# HCC-2998 colon = tested on: HCC-2998 colon
# KM12 colon = tested on: KM12 colon
# SR leukemia = tested on: SR leukemia
Compound,growth (RPMI-8226 leukemia),growth (OVCAR-8 ovarian),growth (OVCAR-5 ovarian) [%],growth (OVCAR-4 ovarian),growth (SK-OV-3 ovarian),growth (IGROV1 ovarian),growth (OVCAR-3 ovarian),growth (HS 578T breast),growth (NCI/ADR-RES ovarian),growth (T-47D breast),growth (BT-549 breast),growth (MDA-MB-435 melanoma),growth (SW-620 colon),growth (MCF7 breast),growth (HCT-116 colon),growth (HCC-2998 colon) [%],growth (KM12 colon),growth (SR leukemia)
CCCCc1ccc(C(N)=O)nc1,88.6%,107%,96.2,100%,99.5%,19.4%,107%,-48.3% (active),106%,101%,97.8%,106%,-90% (active),86.9%,99.4%,110,100%,
COc1cccc(-c2nc(-c3ccc(N)cc3)co2)c1,89.5%,85.8%,115,109%,118%,-0.817% (active),82%,115%,92.8%,105%,110%,93.3%,113%,98.9%,91.5%,122,99.2%,
Cc1cc(=O)[nH]c(/C(=N/Nc2ccccc2)C(=O)c2ccc(Cl)cc2)n1,96.6%,92.8%,117,111%,98.3%,17.6%,97.5%,83.6%,106%,77%,97.4%,108%,94.6%,90.1%,,109,102%,
CCN(CC)c1ccc(/C=C/C(=O)c2cccc(NS(C)(=O)=O)c2)cc1,,,64.4,42.2%,51.1%,9.33% (active),48.5%,28.5%,26.4%,44.3%,58.3%,22.7%,22.1%,22.8%,25.8%,23.2,17.1%,-4.7% (active)
NS(=O)(=O)c1ccc(-n2ncc3c(SCc4ccccc4)ncnc32)cc1,91.9%,96.1%,99.7,104%,108%,85.9%,99.4%,97.3%,101%,91.6%,91.6%,106%,95.5%,98.7%,82.7%,127,94.1%,
C[C@]12CC[C@H](O)CC1=CC[C@@H]1[C@@H]2CC[C@]2(C)C(c3cccnc3)=CC[C@@H]12,,,92.3,49.7%,87.8%,43.5%,56.1%,13.6%,49.9%,55.6%,59.5%,19.8%,72.7%,,58.7%,74.6,52.8%,0.438% (active)
C(#Cc1ccccc1C#Cc1ccccn1)c1ccc(OCCCCCCOc2ccc(C#Cc3ccccc3C#Cc3ccccn3)cc2)cc1,5% (active),47.6%,85.4,46.5%,80.9%,-48.8% (active),35.5%,72.7%,40%,36.5%,39.6%,25.6%,62.6%,21.1%,38.4%,58.8,37.1%,
Clc1ccc(C2c3ccccc3-c3nccn32)c(Cl)c1 (stereo not given),26.5%,84.1%,114,47.3%,84.7%,77.1%,55%,73.7%,61.5%,56.2%,83.8%,89.6%,85.4%,,49%,99,79.2%,
COc1cccc(N2CCN(c3cccc(C)n3)CC2)c1,115%,87.1%,96.5,116%,107%,-11.8% (active),87.5%,100%,95.5%,115%,105%,95.1%,110%,95.4%,91%,107,110%,
COc1cc(/C=C/C(=O)CC(=O)/C=C/c2ccc(OC(=O)CCNC34CC5CC(CC(C5)C3)C4)c(OC)c2)ccc1OC(=O)CCNC12CC3CC(CC(C3)C1)C2,-30.4% (active),14.7%,51.8,65.3%,63.8%,6.65% (active),-7.82% (active),19.3%,78.4%,50.8%,-10.7% (active),-31.2% (active),8.69% (active),17.8%,-0.854% (active),34.1,5.79% (active),
N#Cc1c(NC(=O)c2ccco2)[n+]([O-])c2ccccc2[n+]1[O-],447%,90.3%,89.7,109%,110%,-49.8% (active),115%,98%,116%,90.8%,92.9%,107%,107%,71.3%,93.8%,98.3,109%,
O=[N+]([O-])c1ccc2[nH]cc(-c3c4ccccc4cc4[nH]c5ccc([N+](=O)[O-])cc5c34)c2c1,,,67.8,26.7%,64.4%,18.7%,-7.76% (active),30.4%,8.13% (active),-10.2% (active),19.2%,-11.6% (active),28%,8.11% (active),9.37% (active),57.6,5.55% (active),10.2%
O=C1Nc2ccc(Cl)cc2[C@@](C#CC2CC2)(C(F)(F)F)O1,92.2%,91.3%,91.1,89.1%,110%,-10.5% (active),101%,99.2%,99.1%,70.4%,117%,88%,107%,105%,82.9%,108,86.1%,
CC(C)Cn1cnc2c(NCn3nc(-c4cc(Cl)cc(Cl)c4Cl)n(/N=C/c4ccc(Cl)cc4)c3=S)nc3ccccc3c21,44.3%,72.4%,92.1,71.1%,110%,4.11% (active),98%,94%,56.3%,71.3%,92.3%,110%,98.5%,97.2%,,80.6,96.6%,
O=Nc1c2cccnc2n2nnc3ccc(Cl)cc3c12,-63.1% (active),-26.8% (active),94.9,-27.7% (active),92.2%,,-29.5% (active),70%,54.8%,12.1%,,70.4%,-67.3% (active),-10.6% (active),0.54% (active),93.1,25.2%,
O=C(Nc1nn2c(-c3cc(C(F)(F)F)cc(C(F)(F)F)c3)nnc2s1)C1CCCC1,20.5%,12%,18.6,18.8%,5.54% (active),40%,22.9%,21.6%,2.45% (active),11.6%,,12.5%,15.5%,6.67% (active),-29.7% (active),,11.1%,
Fc1ccc(-c2nn3c(-c4cc(C(F)(F)F)cc(C(F)(F)F)c4)nnc3s2)cc1,95.6%,20%,95.1,21.7%,-36.1% (active),21.6%,12.7%,24.8%,40.9%,51.8%,,76.3%,65.8%,,-17.3% (active),,77.5%,
COc1ccc(N2CCN(CC(=O)N3CCN(c4nnc(-c5ccccc5)c(-c5ccccc5)n4)CC3)CC2)cc1,1.97% (active),,90.3,49.8%,80.7%,,49.5%,54.7%,49.9%,20.1%,47.8%,45.2%,54.6%,36.4%,29.5%,62.4,37.2%,
